Laboratory results: PubChem BioAssay AID1159580 (chemical genetic matrix, 2015)
Among all 5,500 compounds or so, about 2,000 (36%) were called active. About 18% were inconclusive and are not listed. Rule as the data show it: active = normalized growth mostly below about 0.91 (no sharp cut-off); inconclusive = no clear call, values can overlap the other calls; inactive = mostly above about 0.92. The list shows a part of the results.

Assay: chemical genetic growth profiling, strain panel (AID 1159580);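 also: tested at 20 µM; growth read once vehicle control cultures reached saturation at 30 °C; 1 = growth at the plate median or of vehicle wells; lower values mean less growth of the strain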
Settings: S. cerevisiae deletion strains, growth OD

Measured: normalized growth

CN(C)C(N)=NCCC[C@H](N)C(=O)O
inactive: locus YAL013W, strain DEP1, hits give low values 1 | locus YAL040C, strain CLN3, hits give low values 0.998 | locus YCL061C, strain MRC1 (second series), hits give low values 1.01 | locus YDR150W, strain NUM1, hits give low values 0.997 | locus YDR363W, strain ESC2, hits give low values 1.04 | locus YER002W, strain NOP16, hits give low values 0.979 | locus YJR075W, strain HOC1, hits give low values 1.01 | locus YMR307W, strain GAS1, hits give low values 1.01 | locus YNL128W, strain TEP1, hits give low values 0.988 | locus YNL175C, strain NOP13, hits give low values 1 | locus YNL197C, strain WHI3, hits give low values 1.02 | locus YNL224C, strain SQS1, hits give low values 0.984 | locus YOR083W, strain WHI5 (second series), hits give low values 0.988 | locus YPL055C, strain LGE1, hits give low values 1.03 | locus YPL241C, strain CIN2, hits give low values 1
